These results are taken from PubChem BioAssay (EPA / NIEHS).

In general, AC50 refers to the concentration giving half of the maximal activity seen.

Values joined by “and” are separate entries in the source; they are usually repeats but may differ in a detail not shown here. Equal values may be shown once. The source holds several records for some structures; these can differ, active in one and inactive in another. Active and inactive are the calls of the source. Rule for the calls: active = hit-call score of the fitted dose curve at least 0.9, where 1 is the maximum; inactive = score below 0.9.

Sequence of Tumor necrosis factor (Homo sapiens) (P01375 whole entry, looked up): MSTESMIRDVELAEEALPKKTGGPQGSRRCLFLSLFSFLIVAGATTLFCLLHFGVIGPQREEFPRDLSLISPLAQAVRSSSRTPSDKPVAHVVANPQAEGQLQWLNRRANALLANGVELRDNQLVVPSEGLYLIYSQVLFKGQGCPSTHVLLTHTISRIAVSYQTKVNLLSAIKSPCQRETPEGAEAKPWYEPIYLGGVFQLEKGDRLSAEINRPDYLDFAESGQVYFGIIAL

Read-out in this test: Tumor necrosis factor (Homo sapiens) (UniProt P01375)
Kind of test: BSK_LPS_TNFa: BioMAP Diversity Plus: LPS Assay for Tumour Necrosis Factor alpha (TNFa) Biomarker Activity (AID 2283085). The conditions noted are these: primary human HUVEC with PBMC; actives raise or lower the signal. How it is done:
BSK_LPS is a cell-based, multiplexed-readout assay that uses umbilical vein endothelium and peripheral blood mononuclear cells, a human vascular primary cell co-culture, with measurements taken at 24 hours after chemical dosing in a 96-well plate.BSK_LPS_TNFa is an assay component measured in the BSK_LPS assay. It measures TNF-a antibody related to regulation of gene expression using ELISA technology.Data from the assay component BSK_LPS_TNFa was analyzed into 1 assay endpoint. This assay endpoint, BSK_LPS_TNFa, was analyzed with bidirectional fitting relative to DMSO as the negative control and baseline of activity. Using a type of binding reporter, gain or loss-of-signal activity can be used to understand changes in the signaling as they relate to the gene TNF. Furthermore, this assay endpoint can be referred to as a primary readout, because this assay has produced multiple assay endpoints where this one serves a signaling function. To generalize the intended target to other relatable targets, this assay endpoint is annotated to the cytokine intended target family, where the subfamily is inflammatory factor.
The levels of cell surface (or secreted, indicated by the prefix "s") biomarker endpoints were measured by ELISA. Overt cytotoxicity to cells in confluent adherent cultures (all systems other than the BT system) was assessed by measuring total protein levels using sulforhodamine B (SRB) staining in parallel cultures at the time of biomarker measurements, indicated as SRB endpoints. For proliferation assays for adherent cell types, individual cell types are cultured at sub-confluence and relative cell numbers quantified by SRB staining at time points optimized for each system (48 h: 3C and CASM3C systems; 72 h: BT and HDF3CGF systems; 96 h: SAg system). SRB was performed by staining cells with 0.1% SRB after fixation with 10% TCA and reading wells at 560 nm.Viability and proliferation of PBMC (T cells) was quantified by Alamar Blue reduction for the SAg and BT systems. For PBMC viability (referred to as PBMC Cytotoxicity within the assay endpoint names), cells were plated (75,000/well in a 96-well plate) and then chemical samples added for 1 h before addition of activators, SEB and TSST-1 (20 ng/mL final concentration each). Cells were incubated for 90 h. Then, Alamar Blue (20 uL/well) (Invitrogen, Cat DAL1100) was added for 6 h, and the plates were read with a fluorescence microplate reader at 546/580 nm (excitation/emission). For PBMC proliferation, cells were plated and activated as above but incubated for only 16 h prior to addition of Alamar Blue. Plates were read after 6 h.
For `COC(=O)c1cccc(C)c1S(=O)(=O)NC(=O)Nc1nc(OCC(F)(F)F)nc(N(C)C)n1`, the result was inactive. Consider `S=C(S)NCCNC(=S)S.[Mn+2].[S-]C([S-])=NCCN=C([S-])[S-].[Zn+2]`, for which the AC50 is 2.39 µM (active) and the result was inactive. Regarding `CCOC(=O)c1ccc(O)cc1`, the outcome was inactive. As for `COC(=O)CSc1cc(N=c2sc(=O)n3n2CCCC3)c(F)cc1Cl`, the AC50 is 9.6 µM (active).

On to `CCSC(=O)N(CC(C)C)CC(C)C`, for which the outcome was inactive. As to `CC(C)CCCCCCc1ccc(O)cc1`, the concentration at half-maximal activity (AC50) is 7.19 µM (active).

As for `COC(=O)c1c(Cl)nn(C)c1S(=O)(=O)NC(=O)Nc1nc(OC)cc(OC)n1`, the result was inactive. The same measure, in the same setting: the entry for `C#C[C@]1(O)CC[C@H]2[C@@H]3CCC4=CC(=O)CC[C@@H]4[C@H]3CC[C@@]21CC` is “inactive”.

As to `CCCN(CCC)c1c([N+](=O)[O-])cc(C(F)(F)F)c(N)c1[N+](=O)[O-]`, the AC50 was 30.2 µM (active). In the case of `COc1c(Cl)ccc(Cl)c1C(=O)O`, the result was inactive. For `S=C([S-])NCCNC(=S)[S-].[Mn+2]`, the AC50 was 20 µM (active).

On to `CSC(=O)c1cccc2nnsc12`, for which the AC50 was 4.96 µM (active). Turning to `CN(C)C(=O)Nc1ccc(Cl)c(Cl)c1`, the outcome was inactive. As for `Cc1nn(C)c(Oc2ccccc2)c1C=NOCc1ccc(C(=O)OC(C)(C)C)cc1`, the outcome was inactive. On the same count and under the same terms, the result for `CCCOC(=O)c1ccc(C(=O)OCCC)nc1` reads “inactive”. Turning to `CC(=O)S[C@@H]1CC2=CC(=O)CC[C@]2(C)[C@H]2CC[C@@]3(C)[C@@H](CC[C@@]34CCC(=O)O4)[C@H]12`, the concentration at half-maximal activity (AC50) is 13.9 µM (active). Same read-out and setting: the figure for `CCCCCCC(C)OC(=O)COc1nc(F)c(Cl)c(N)c1Cl` (stereo not given) is 34.3 µM (active). On to `O=C(c1ccc(O)cc1O)c1ccc(O)cc1O`, for which the result was inactive. Still for that read-out and setting: the entry for `O=C(c1ccccc1)C1CCCCC1` is “inactive”. For `CC(C)(c1ccc(O)cc1)c1ccc(O)cc1`, the outcome was inactive and the concentration at half-maximal activity (AC50) is 2.8 µM (active).

As to `CCOC(=O)C(C)Oc1ccc(Oc2cnc3cc(Cl)ccc3n2)cc1` (stereo not given), the outcome was inactive. On to `CC(C)(C)[C@@H](O)[C@@H](Cc1ccc(Cl)cc1)n1cncn1`, for which the result was inactive. For the compound `N#CSCSc1nc2ccccc2s1`, the AC50 was 992 nM (active) and 2.17 µM (active). On to `CCOC(=O)C(C)Oc1ccc(Oc2nc3ccc(Cl)cc3o2)cc1` (stereo not given), for which the outcome was inactive.

Regarding `CCC(O)=C1C(=O)CC(C(=O)O)CC1=O` (stereo not given), the result was inactive. For the compound `C#CCOC(=O)[C@@H](C)Oc1ccc(Oc2ncc(Cl)cc2F)cc1`, the outcome was inactive.

Regarding `COCCO`, the result was inactive. In the case of `CCCCC(CC)CN1C(=O)C2C3C=CC(C3)C2C1=O` (stereo not given), the concentration at half-maximal activity (AC50) was 0.237 µM (active). Regarding `C[C@]12CC[C@@H]3c4ccc(O)cc4C[C@@H](CCCCCCCCCS(=O)CCCC(F)(F)C(F)(F)F)[C@H]3[C@@H]1CC[C@@H]2O` (stereo not given in full), the result was inactive.

As to `C=CCOC(Cn1ccnc1)c1ccc(Cl)cc1Cl` (stereo not given), the outcome was inactive. Regarding `CCCCCOC(=O)COc1cc(N2C(=O)C3=C(CCCC3)C2=O)c(F)cc1Cl`, the AC50 is 20 µM (active). Still for that read-out and setting: the figure for `Oc1ccc(C(c2ccc(O)cc2)C(Cl)(Cl)Cl)cc1` is 4.66 µM (active). On the same count and under the same terms, the figure for `c1ccc(Nc2ccccc2)cc1` is 13 µM (active). Regarding `OB(O)O`, the outcome was inactive. Consider `N[C@@H](Cc1cc(I)c(Oc2ccc(O)c(I)c2)c(I)c1)C(=O)O`, for which the result was inactive. For the compound `CCCCOC(=O)[C@@H](C)Oc1ccc(Oc2ccc(C(F)(F)F)cn2)cc1`, the result was inactive. On to `COC(=O)c1ccc(CNS(C)(=O)=O)cc1S(=O)(=O)NC(=O)Nc1nc(OC)cc(OC)n1`, for which the outcome was inactive. As for `COC(=O)c1ccccc1C(=O)O`, the outcome was inactive.
